Efa HMGR inh: inhibitors of E. faecalis class II HMGR, primary screen, biochemical, Enterococcus faecalis; HMG-CoA reductase (Enterococcus faecalis, mvaE); purified E. faecalis HMGR, NADPH absorbance 340 nm kinetic; inhibition, % at 10 µM; 190,000 tested, 0.41% active;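 active = inhibition above a set limit, the median over all tested compounds plus 3 SD, cut at about 9.5% in these data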;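 note: enzyme runs in reverse so mevalonate oxidation gives rising NADPH absorbance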
14-3-3 Bad inh: inhibitors of 14-3-3 zeta/Bad binding, primary screen, biochemical, TR-FRET, bovine 14-3-3 zeta. 14-3-3 protein zeta/delta (Bos taurus), P63103. TR-FRET 14-3-3zeta/Dy647-pBad peptide displacement, 1 h. inhibition, % at 21.7 µM. 220,000 tested, 0.71% active. AID 781, 2007;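 active = inhibition above about 70%, limit read from the data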
Target sequence (P63103 whole entry, looked up): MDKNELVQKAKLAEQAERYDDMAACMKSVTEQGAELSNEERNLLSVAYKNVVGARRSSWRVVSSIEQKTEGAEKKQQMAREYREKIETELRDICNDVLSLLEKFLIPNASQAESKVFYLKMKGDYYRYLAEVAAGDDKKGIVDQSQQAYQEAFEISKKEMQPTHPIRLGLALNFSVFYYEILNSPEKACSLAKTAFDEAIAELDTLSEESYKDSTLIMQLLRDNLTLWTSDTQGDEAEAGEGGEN
TNF death inh: inhibitors of TNF-alpha triggered necroptosis, primary screen, cell-based, Jurkat FADD-/-, single concentration; Jurkat FADD-/- TNF necroptosis rescue, ATP luminescence, 24 h; 0 = TNF only, 100 = no-TNF cells; 220,000 tested, 0.068% active; activation (protection from cell death), % at 10 µM; AID 463075, 2010;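 active = activation, meaning protection from cell death, of at least 50% relative to plate controls; inactive = activation below 50%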;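 note: necroptosis triggered by 40 ng/mL TNF-alpha added together with compound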
ROMK mod: ROMK potassium channel modulators, primary screen, cell-based, thallium flux, MLSMR library; Tet-inducible ROMK, thallium flux fluorescence; actives lie on both sides; 130,000 tested, 2% active; AID 1918, 2009; B-score at 10 µM; ATP-sensitive inward rectifier potassium channel 1 (Homo sapiens), P48048;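 active = signal ratio slope over the read window, or its plate-corrected B-score, at least 3 SD from the plate mean, either direction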;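 note: B-score of the F/F0 ratio slope over 7 to 12 s after thallium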
Target sequence (P48048 whole entry, looked up): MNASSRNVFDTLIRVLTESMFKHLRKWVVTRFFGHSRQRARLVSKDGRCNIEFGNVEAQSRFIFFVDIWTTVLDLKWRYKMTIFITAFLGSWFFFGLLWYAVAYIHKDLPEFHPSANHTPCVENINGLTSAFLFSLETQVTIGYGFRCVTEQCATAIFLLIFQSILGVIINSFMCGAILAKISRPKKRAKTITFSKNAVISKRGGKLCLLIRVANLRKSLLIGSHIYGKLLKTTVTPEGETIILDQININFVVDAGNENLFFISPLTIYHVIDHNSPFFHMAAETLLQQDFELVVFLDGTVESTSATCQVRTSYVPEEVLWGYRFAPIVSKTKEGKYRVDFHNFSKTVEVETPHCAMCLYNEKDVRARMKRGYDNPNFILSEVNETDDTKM
Calpain2 inh: inhibitors of pig calpain II, primary screen, biochemical, fluorogenic peptide substrate, 1536-well; purified calpain II, 30 min; 220,000 tested, 0.37% active; AID 1236, 2008; inhibition, % at 16 µM;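 active = inhibition above about 50%, limit read from the data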
zVAD death inh: inhibitors of zVAD-triggered necroptosis, primary screen, L929 cells | L929 zVAD necroptosis rescue, ATP luminescence, 24 h; with zVAD 60 µM | viability rescue, % at 10 µM | 220,000 tested, 0.38% active | AID 1377, 2008;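 active = activation, scaled between plate controls, above about 75%, limit read from the data; inactive = activation under that limit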
Numbers stand for hits; [ ] = remark or other dose. Rows were chosen to be rich in hits. Some 3% of all compounds tested hit in one or more screens of this group.

What do the screens show for `O=C(Oc1ccc(Cl)c2cccnc12)C12CC3CC(CC(C3)C1)C2`?
Efa HMGR inh: inactive; 14-3-3 Bad inh: inactive; TNF death inh: inactive; Calpain2 inh: 56.3; zVAD death inh: inactive

Results for C=CCN(c1ccccc1)S(=O)(=O)c1cccc(C(=O)O)c1 ?
Efa HMGR inh: inactive; 14-3-3 Bad inh: 70; TNF death inh: inactive; ROMK mod: inactive; Calpain2 inh: inactive; zVAD death inh: inactive

Results for CCOc1ccc2cc(C3CC(c4ccco4)=NN3S(C)(=O)=O)c(=O)[nH]c2c1 (centres undefined) ?
14-3-3 Bad inh: inactive; TNF death inh: inactive; Calpain2 inh: inactive; zVAD death inh: inactive

Results for COc1ccc(OCC(=O)Nc2cccc(NC(=O)c3ccco3)c2)cc1 ?
Efa HMGR inh: inactive; 14-3-3 Bad inh: inactive; TNF death inh: inactive; ROMK mod: inactive; Calpain2 inh: inactive; zVAD death inh: inactive

What do the screens show for `Cc1sc2nc[nH]c(=S)c2c1-c1ccccc1`?
Efa HMGR inh: inactive; 14-3-3 Bad inh: inactive; TNF death inh: inactive; ROMK mod: 6.4; Calpain2 inh: inactive; zVAD death inh: inactive

What do the screens show for `COc1ccc(CCNC(=O)CSc2nc3cc(Cl)ccc3o2)cc1OC`?
Efa HMGR inh: inactive; 14-3-3 Bad inh: inactive; TNF death inh: inactive; ROMK mod: inactive; Calpain2 inh: inactive; zVAD death inh: inactive

Results for Cc1ccc(S(=O)(=O)N2CCCCC2)cc1C(=O)Nc1ccc(S(=O)(=O)Nc2ncccn2)cc1 ?
14-3-3 Bad inh: inactive; TNF death inh: inactive; Calpain2 inh: inactive; zVAD death inh: inactive

What do the screens show for `C=CCN(Cc1cn(C)nc1-c1cccc(Cl)c1)C1CCS(=O)(=O)C1` (centres undefined)?
Efa HMGR inh: inactive; 14-3-3 Bad inh: 96.2; TNF death inh: inactive; ROMK mod: inactive; Calpain2 inh: inactive; zVAD death inh: inactive

What do the screens show for `O=C1c2c(O)cc(O)cc2O[C@@]12c1c(cc(O)c3c1O[C@H](c1ccc(O)cc1)[C@@H](O)C3)O[C@@H]2c1ccc(O)cc1`?
Efa HMGR inh: 9.6; 14-3-3 Bad inh: inactive; TNF death inh: inactive; ROMK mod: inactive; Calpain2 inh: inactive; zVAD death inh: inactive

What do the screens show for `CC1=C(C(=O)OCc2ccccc2)C(c2ccsc2)C(C#N)=C(N)O1` (centres undefined)?
Efa HMGR inh: inactive; 14-3-3 Bad inh: inactive; TNF death inh: inactive; ROMK mod: inactive; Calpain2 inh: inactive; zVAD death inh: inactive

How did CCC(C)NC(=O)CCn1c(-c2ccc(F)cc2)cc(C(C)=O)c1C (centres undefined) do in these assays?
Efa HMGR inh: 9.7; 14-3-3 Bad inh: inactive; TNF death inh: inactive; ROMK mod: inactive; Calpain2 inh: inactive; zVAD death inh: inactive

How did O=C(O)CC12CSc3[nH]c(=O)sc3C1c1ccccc1OC2=O (centres undefined) do in these assays?
Efa HMGR inh: inactive; 14-3-3 Bad inh: inactive; TNF death inh: inactive; Calpain2 inh: 54; zVAD death inh: inactive

How did CCn1c2ccccc2c2cc([N+](=O)[O-])ccc21 do in these assays?
Efa HMGR inh: inactive; 14-3-3 Bad inh: inactive; TNF death inh: inactive; ROMK mod: inactive; Calpain2 inh: inactive; zVAD death inh: inactive

What do the screens show for `CC(C)Cc1nnc(NC(=O)Cc2ccc([N+](=O)[O-])cc2)s1`?
Efa HMGR inh: inactive; 14-3-3 Bad inh: inactive; TNF death inh: inactive; Calpain2 inh: inactive; zVAD death inh: inactive

Results for Cc1cc(NC(=O)CCC(=O)N(CC(=O)NC2CCCC2)c2ccccc2)no1 ?
Efa HMGR inh: 10.2; 14-3-3 Bad inh: inactive; TNF death inh: inactive; ROMK mod: inactive; Calpain2 inh: inactive; zVAD death inh: inactive

Results for COc1ccc(-c2c(C(F)(F)F)nn(C)c2NC(C)=O)cc1 ?
14-3-3 Bad inh: inactive; TNF death inh: inactive; ROMK mod: inactive; Calpain2 inh: inactive; zVAD death inh: inactive

What do the screens show for `COC(=O)N1CCCc2cc(C)ccc21`?
Efa HMGR inh: 11.3; 14-3-3 Bad inh: inactive; TNF death inh: inactive; ROMK mod: inactive; Calpain2 inh: inactive; zVAD death inh: inactive

Results for COc1ccc(C(=O)Oc2ccc3oc(=O)sc3c2)cc1 ?
Efa HMGR inh: inactive; 14-3-3 Bad inh: inactive; TNF death inh: inactive; ROMK mod: inactive; Calpain2 inh: inactive; zVAD death inh: inactive

What do the screens show for `c1ccc2c(CSc3nnc(-c4ccncc4)o3)cccc2c1`?
Efa HMGR inh: inactive; 14-3-3 Bad inh: 78; TNF death inh: inactive; Calpain2 inh: inactive; zVAD death inh: inactive

Results for O=C(CCC1CCCN(C(=O)C2=CCCCC2)C1)N1CCN(c2ccccn2)CC1 (centres undefined) ?
Efa HMGR inh: inactive; 14-3-3 Bad inh: inactive; TNF death inh: inactive; ROMK mod: inactive; Calpain2 inh: inactive; zVAD death inh: inactive

What do the screens show for `CC(C)c1ccc(C2NC(=O)CCC2[N+](=O)[O-])cc1` (centres undefined)?
Efa HMGR inh: 10; 14-3-3 Bad inh: inactive; TNF death inh: inactive; ROMK mod: inactive; Calpain2 inh: inactive; zVAD death inh: inactive

Results for COc1ccc(-c2nc3c(-c4ccccc4)cnn3cc2C)cc1F ?
Efa HMGR inh: inactive; 14-3-3 Bad inh: inactive; TNF death inh: 51; ROMK mod: inactive; Calpain2 inh: inactive; zVAD death inh: inactive

Results for O=C(O)Cc1cn(Cc2ccc(F)cc2)c2ccccc12 ?
Efa HMGR inh: inactive; 14-3-3 Bad inh: inactive; TNF death inh: inactive; ROMK mod: inactive; Calpain2 inh: inactive; zVAD death inh: inactive

What do the screens show for `Cc1ccc(C(=O)CCC(=O)Nc2ccc(Cl)c(S(=O)(=O)Nc3cccc(Cl)c3)c2)cc1`?
Efa HMGR inh: inactive; 14-3-3 Bad inh: inactive; TNF death inh: inactive; ROMK mod: inactive; Calpain2 inh: inactive; zVAD death inh: inactive

Results for OCCC1CN(Cc2cccs2)CCN1Cc1ccccc1 (centres undefined) ?
Efa HMGR inh: 14.7; 14-3-3 Bad inh: inactive; TNF death inh: inactive; ROMK mod: inactive; Calpain2 inh: inactive; zVAD death inh: inactive

Results for CC(C)N(Cc1cn(C)nc1-c1cccc(Cl)c1)CC1CCC(=O)N1 (centres undefined) ?
Efa HMGR inh: inactive; 14-3-3 Bad inh: inactive; TNF death inh: inactive; ROMK mod: inactive; Calpain2 inh: inactive; zVAD death inh: inactive

Results for COc1ccc(CN2CCN(C(=O)CC(C)C)CC2)c2ccccc12 ?
Efa HMGR inh: inactive; 14-3-3 Bad inh: 83.2; TNF death inh: inactive; Calpain2 inh: inactive; zVAD death inh: inactive

How did O=C1C(=Cc2cccn2-c2ccc(O)cc2)C(=O)c2ccccc21 do in these assays?
Efa HMGR inh: inactive; 14-3-3 Bad inh: 84[fluorescence artefact?]; TNF death inh: inactive; Calpain2 inh: inactive; zVAD death inh: inactive

Results for COc1cccc(-c2csc(N3CCN(C(=O)Nc4ccc(Cl)cc4)CC3)n2)c1 ?
Efa HMGR inh: 9.9; 14-3-3 Bad inh: inactive; TNF death inh: inactive; ROMK mod: inactive; Calpain2 inh: inactive; zVAD death inh: inactive

What do the screens show for `COc1ccc(C)cc1NC(=O)COC(=O)C1CCN(C(=O)c2ccc(Cl)cc2)CC1`?
Efa HMGR inh: 19; 14-3-3 Bad inh: inactive; TNF death inh: inactive; ROMK mod: inactive; Calpain2 inh: inactive; zVAD death inh: inactive
